# Results: the supplement of paper PMC8285479
# Where a name gives a salt, the structure may show the parent alone. ± gives the standard deviation of the averaged measurements. In all, about 1,900 compounds were measured (“normalised cell viability (NPI; 0 = phenylarsine oxide control, 1 = DMSO control)”: median about 1, lowest 2% from about 0.039 on). The full list was thinned out, with the lowest values kept by preference.
# System: NCI-H1944
# Experiment: normalised cell viability (NPI; 0 = phenylarsine oxide control, 1 = DMSO control) (fraction of DMSO control); NCI-H1944 is a non-small cell lung cancer line; higher = more viable cells (less compound toxicity)
# Settings: 6 days
# [1] = glucocorticoid arm: hydrocortisone 2.75 uM co-treatment, compound 1 µM
# [2] = glucocorticoid arm: hydrocortisone 2.75 uM co-treatment, compound 5 µM
# [3] = glucocorticoid arm: hydrocortisone 2.75 uM pre-treated 2 days and continued, compound 1 µM
# [4] = glucocorticoid arm: hydrocortisone 2.75 uM pre-treated 2 days and continued, compound 5 µM
# [5] = glucocorticoid arm: vehicle, compound 1 µM
# [6] = glucocorticoid arm: vehicle, compound 5 µM
# 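Note: CTB read-out in 384-well plates, triplicate wells, NPI normalised per plate against 1 µM phenylarsine oxide (0) and 0.1% DMSO (1) controls.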
smiles,measurement,setting,value
CCCS(=O)(=O)Nc1ccc(F)c(C(=O)c2c[nH]c3ncc(-c4ccc(Cl)cc4)cc23)c1F [Vemurafenib (PLX4032)],normalised cell viability,[1],1.05 ± 0.011
same,normalised cell viability,[2],0.997 ± 0.029
same,normalised cell viability,[3],1.03
same,normalised cell viability,[4],1.01 ± 0.026
same,normalised cell viability,[5],1.017 ± 0.0058
same,normalised cell viability,[6],1.007 ± 0.0058
COc1cc2nccc(Oc3ccc(NC(=O)Nc4ccc(F)cc4F)c(F)c3)c2cc1OC,normalised cell viability,[1],1.05 ± 0.011
same,normalised cell viability,[2],1.06 ± 0.01
same,normalised cell viability,[3],1.037 ± 0.0058
same,normalised cell viability,[4],1.04 ± 0.021
same,normalised cell viability,[5],1.003 ± 0.0063
same,normalised cell viability,[6],1.013 ± 0.0058
"Nc1ncnc2c1ncn2[C@@H]1O[C@@H]2COP(=O)(O)O[C@H]2[C@H]1O [Adenosine 3',5'-cyclic monophosphate]",normalised cell viability,[1],0.986 ± 0.014
same,normalised cell viability,[2],0.9813 ± 0.007
same,normalised cell viability,[3],0.998 ± 0.011
same,normalised cell viability,[4],0.965 ± 0.019
same,normalised cell viability,[5],0.991 ± 0.016
same,normalised cell viability,[6],0.9797 ± 0.0074
NCc1c[nH]c(=S)n1[C@H]1CCc2c(F)cc(F)cc2C1 [Nepicastat (SYN-117) HCl],normalised cell viability,[1],0.9937 ± 0.006
same,normalised cell viability,[2],1
same,normalised cell viability,[3],1.01 ± 0.022
same,normalised cell viability,[4],0.98 ± 0.017
same,normalised cell viability,[5],0.9937 ± 0.0085
same,normalised cell viability,[6],0.9913 ± 0.0051
C=CC(=O)Nc1cc(Nc2nccc(-c3cn(C)c4ccccc34)n2)c(OC)cc1N(C)CCN(C)C,normalised cell viability,[1],0.891 ± 0.003
same,normalised cell viability,[2],0.842 ± 0.022
same,normalised cell viability,[3],0.944 ± 0.015
same,normalised cell viability,[4],0.916 ± 0.034
same,normalised cell viability,[5],0.789 ± 0.028
same,normalised cell viability,[6],0.762 ± 0.045
CC[C@@H]1SC2(CCN(C)CC2)NC1=O,normalised cell viability,[1],1.02
same,normalised cell viability,[2],1.01 ± 0.011
same,normalised cell viability,[3],1.03 ± 0.029
same,normalised cell viability,[4],1.02 ± 0.011
same,normalised cell viability,[5],1.013 ± 0.0058
same,normalised cell viability,[6],1.01 ± 0.012
Cc1ccc(S(=O)(=O)N[C@@H](Cc2ccccc2)C(=O)CCl)cc1 [N-p-Tosyl-L-phenylalanine chloromethyl ketone],normalised cell viability,[1],0.9977 ± 0.0032
same,normalised cell viability,[2],1.01 ± 0.028
same,normalised cell viability,[3],0.868 ± 0.25
same,normalised cell viability,[4],1.02 ± 0.015
same,normalised cell viability,[5],1.007 ± 0.0058
same,normalised cell viability,[6],0.691 ± 0.057
O=C(N[C@@H](Cc1ccccc1)C(=O)CCl)OCc1ccccc1 [Z-L-Phe chloromethyl ketone],normalised cell viability,[1],1.03 ± 0.01
same,normalised cell viability,[2],0.028 ± 0.0044
same,normalised cell viability,[3],1.02 ± 0.016
same,normalised cell viability,[4],1.075 ± 0.0071
same,normalised cell viability,[5],1.03 ± 0.01
same,normalised cell viability,[6],0.149 ± 0.086
CC(C)[C@H](NC(=O)OCc1ccccc1)C(=O)N[C@H](C=O)Cc1ccccc1,normalised cell viability,[1],0.989 ± 0.011
same,normalised cell viability,[2],0.987 ± 0.041
same,normalised cell viability,[3],0.997 ± 0.0052
same,normalised cell viability,[4],1.03 ± 0.085
same,normalised cell viability,[5],1 ± 0.0087
same,normalised cell viability,[6],1 ± 0.013
CC1=C(C(=O)OC2CCCCC2)C(c2ccc([N+](=O)[O-])cc2)C2=C(CC(C)(C)CC2=O)N1 (configuration not stated),normalised cell viability,[1],1.03 ± 0.025
same,normalised cell viability,[2],1.02 ± 0.023
same,normalised cell viability,[3],1.03 ± 0.015
same,normalised cell viability,[4],1.02 ± 0.026
same,normalised cell viability,[5],1.017 ± 0.0058
same,normalised cell viability,[6],1.003 ± 0.0058
C/C=C1\C(=O)C[C@H]2[C@@H]3CCC4=CC(=O)CC[C@]4(C)[C@H]3CC[C@]12C [(Z)-Guggulsterone],normalised cell viability,[1],0.9933 ± 0.0015
same,normalised cell viability,[2],0.98 ± 0.031
same,normalised cell viability,[3],0.994 ± 0.02
same,normalised cell viability,[4],0.964 ± 0.029
same,normalised cell viability,[5],0.9953 ± 0.0035
same,normalised cell viability,[6],0.9887 ± 0.0091
O=C(c1ccc(Cl)cc1)N1CCN(c2ccc([N+](=O)[O-])c3ncccc23)CC1,normalised cell viability,[1],1.01 ± 0.013
same,normalised cell viability,[2],1.01 ± 0.027
same,normalised cell viability,[3],0.992 ± 0.014
same,normalised cell viability,[4],0.996 ± 0.014
same,normalised cell viability,[5],0.997 ± 0.015
same,normalised cell viability,[6],1 ± 0.021
CN(C)C(=O)C(CCN1CCC(O)(c2ccc(Cl)cc2)CC1)(c1ccccc1)c1ccccc1 [Loperamide HCl],normalised cell viability,[1],1.02 ± 0.026
same,normalised cell viability,[2],0.893 ± 0.035
same,normalised cell viability,[3],1.047 ± 0.0058
same,normalised cell viability,[4],0.984 ± 0.012
same,normalised cell viability,[5],1.017 ± 0.0058
same,normalised cell viability,[6],0.919 ± 0.0099
CN(C)C(=O)C(CCN1CCC(O)(c2ccc(Cl)cc2)CC1)(c1ccccc1)c1ccccc1 [Loperamide hydrochloride],normalised cell viability,[1],0.9953 ± 0.0042
same,normalised cell viability,[2],0.405 ± 0.032
same,normalised cell viability,[3],1.017 ± 0.0058
same,normalised cell viability,[4],0.87 ± 0.29
same,normalised cell viability,[5],1
same,normalised cell viability,[6],0.0171 ± 0.0045
O=C(CCCN1CCC(O)(c2ccc(Cl)cc2)CC1)c1ccc(F)cc1 [Haloperidol],normalised cell viability,[1],0.996 ± 0.013
same,normalised cell viability,[2],0.93 ± 0.023
same,normalised cell viability,[3],1.01
same,normalised cell viability,[4],1.01 ± 0.025
same,normalised cell viability,[5],0.9843 ± 0.0035
same,normalised cell viability,[6],0.985 ± 0.002
OC1(c2ccc(Cl)cc2)CCN(Cc2c[nH]c3ccccc23)CC1,normalised cell viability,[1],0.972 ± 0.021
same,normalised cell viability,[2],0.852 ± 0.052
same,normalised cell viability,[3],1.003 ± 0.0061
same,normalised cell viability,[4],1.04 ± 0.086
same,normalised cell viability,[5],0.9753 ± 0.0065
same,normalised cell viability,[6],0.988 ± 0.01
Nc1nc2[nH]cnc2c(=S)[nH]1 [Thioguanine],normalised cell viability,[1],0.931 ± 0.0046
same,normalised cell viability,[2],0.423 ± 0.024
same,normalised cell viability,[3],0.9813 ± 0.0011
same,normalised cell viability,[4],0.754 ± 0.04
same,normalised cell viability,[5],0.9133 ± 0.0051
same,normalised cell viability,[6],0.119 ± 0.011
Cc1[nH]c2ccccc2c1C1=C(NCCc2ccc(F)cc2)C(=O)N(C)C1=O,normalised cell viability,[1],0.964 ± 0.019
same,normalised cell viability,[2],0.962 ± 0.053
same,normalised cell viability,[3],0.988 ± 0.011
same,normalised cell viability,[4],0.973 ± 0.021
same,normalised cell viability,[5],0.977 ± 0.007
same,normalised cell viability,[6],0.9803 ± 0.0047
Cc1[nH]c2ccccc2c1CCNCc1ccc(/C=C/C(=O)NO)cc1 [Panobinostat (LBH589)],normalised cell viability,[1],0.00703 ± 0.0011
same,normalised cell viability,[2],0.00134 ± 0.00097
same,normalised cell viability,[3],0.00592 ± 0.0022
same,normalised cell viability,[4],0.00214 ± 0.0018
same,normalised cell viability,[5],0.00625 ± 0.001
same,normalised cell viability,[6],9e-05 ± 0.00045
CC(C)N(CCCNC(=O)Nc1ccc(C(C)(C)C)cc1)C[C@H]1O[C@@H](n2ccc3c(N)ncnc32)[C@H](O)[C@@H]1O,normalised cell viability,[1],1.003 ± 0.0058
same,normalised cell viability,[2],1.07 ± 0.025
same,normalised cell viability,[3],0.984 ± 0.0053
same,normalised cell viability,[4],1.04 ± 0.01
same,normalised cell viability,[5],1.002 ± 0.0068
same,normalised cell viability,[6],1.002 ± 0.0076
CCOC(=O)[C@]12CC1/C(=N\O)c1ccccc1O2 (some centres not stated),normalised cell viability,[1],1.017 ± 0.0058
same,normalised cell viability,[2],1.01 ± 0.024
same,normalised cell viability,[3],1.007 ± 0.0058
same,normalised cell viability,[4],1.02
same,normalised cell viability,[5],0.997 ± 0.013
same,normalised cell viability,[6],1.002 ± 0.0068
C[N+](C)(C)CCO.[Br-] [Choline bromide],normalised cell viability,[1],1.017 ± 0.0058
same,normalised cell viability,[2],1 ± 0.019
same,normalised cell viability,[3],1.017 ± 0.0058
same,normalised cell viability,[4],1.02
same,normalised cell viability,[5],0.995 ± 0.0078
same,normalised cell viability,[6],0.998 ± 0.014
CC(C(=O)Nc1cccc(/N=C/c2c(O)ccc3ccccc23)c1)c1ccccc1 (configuration not stated) [Salermide],normalised cell viability,[1],0.999 ± 0.014
same,normalised cell viability,[2],1.01 ± 0.02
same,normalised cell viability,[3],0.9942 ± 0.0055
same,normalised cell viability,[4],1 ± 0.035
same,normalised cell viability,[5],0.9967 ± 0.0083
same,normalised cell viability,[6],1.002 ± 0.01
O=C(c1ccc(F)cc1)N1CCCC(c2nc(-c3ccc(F)cc3)no2)C1 (configuration not stated),normalised cell viability,[1],1.03 ± 0.015
same,normalised cell viability,[2],1.023 ± 0.0058
same,normalised cell viability,[3],1.02 ± 0.011
same,normalised cell viability,[4],1.013 ± 0.0058
same,normalised cell viability,[5],1.01
same,normalised cell viability,[6],1.001 ± 0.0078
Cn1ncnc1[C@H]1c2n[nH]c(=O)c3cc(F)cc(c23)N[C@@H]1c1ccc(F)cc1,normalised cell viability,[1],0.996 ± 0.012
same,normalised cell viability,[2],0.934 ± 0.028
same,normalised cell viability,[3],1.01 ± 0.017
same,normalised cell viability,[4],1.05 ± 0.015
same,normalised cell viability,[5],0.436 ± 0.0095
same,normalised cell viability,[6],0.28 ± 0.016
CCN(CC)CCCC(C)Nc1c2ccc(Cl)cc2nc2ccc(OC)cc12 (configuration not stated) [Quinacrine dihydrochloride],normalised cell viability,[1],0.999 ± 0.021
same,normalised cell viability,[2],0.00304 ± 0.0019
same,normalised cell viability,[3],1.01 ± 0.023
same,normalised cell viability,[4],1.01 ± 0.014
same,normalised cell viability,[5],0.995 ± 0.014
same,normalised cell viability,[6],0.00159 ± 0.0012
CCN(CC)CCCC(C)Nc1ccnc2cc(Cl)ccc12 (configuration not stated) [Chloroquine diphosphate],normalised cell viability,[1],1 ± 0.015
same,normalised cell viability,[2],0.752 ± 0.026
same,normalised cell viability,[3],1.001 ± 0.009
same,normalised cell viability,[4],0.963 ± 0.04
same,normalised cell viability,[5],0.9793 ± 0.0076
same,normalised cell viability,[6],0.947 ± 0.013
